# In PubChem BioAssay (Tox21):
# Results filed as inconclusive are left out. Where a call stands in place of a potency, no number is given. Unmarked numbers belong to inactive results. Activity calls are given as the source filed them. Unless noted, calls follow the shape of the dose curve; as a rule, active = well fitted curve in the direction sought with a large enough effect in the repeat runs; inconclusive = weak or mixed curves; inactive = no such curve, though single readings can be large; an effect the other way counts as inactive or inconclusive.
# Columns and labels:
# [1] = qHTS assay to identify small molecule antagonists of the glucocorticoid receptor (GR) signaling pathway - cell viability counter screen (AID 720693); also: nearly all actives have a fitted effect of over 55% in size
# [2] = qHTS assay for identifying genotoxic compounds that show differential cytotoxicity against isogenic chicken DT40 cell lines with known DNA damage response pathways - wild type cell line (AID 743012); also: nearly all actives have a fitted effect of over 60% in size
# Outline: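 Cells (DT40 wild type, 300/well) are treated with DMSO-dissolved compounds after a ~0.5 h pre-incubation and kept 40 h at 37 C/5% CO2. Viability is then measured by CellTiter-Glo luminescence following 30 min at room temperature.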
# [3] = qHTS assay for identifying genotoxic compounds that show differential cytotoxicity against isogenic chicken DT40 cell lines with known DNA damage response pathways - Rev3 mutant cell line (AID 743014); also: nearly all actives have a fitted effect of over 55% in size
# [4] = qHTS assay for identifying genotoxic compounds that show differential cytotoxicity against isogenic chicken DT40 cell lines with known DNA damage response pathways - Rad54/Ku70 mutant cell line (AID 743015); also: nearly all actives have a fitted effect of over 60% in size
# [5] = qHTS assay to identify small molecule antagonists of the androgen receptor (AR) signaling pathway - cell viability counter screen (AID 743033; also: nearly all actives have a fitted effect of over 45% in size)
# [6] = qHTS assay to identify small molecule antagonists of the androgen receptor (AR) signaling pathway using the MDA cell line - cell viability counter screen (AID 743041; also: nearly all actives have a fitted effect of over 45% in size)
# Outline: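 Same-well cytotoxicity was assessed by CellTiter-Fluor in MDA-kb2 AR-luc cells after 16 h of compound treatment under R1881 agonism.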
# [7] = qHTS assay to identify small molecule antagonists of the thyroid receptor (TR) signaling pathway - cell viability counter screen (AID 743064); also: nearly all actives have a fitted effect of over 50% in size
# Outline: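 In rat pituitary GH3.TRE-Luc reporter cells co-exposed to compound and 1 nM T3 for 23.5 h, cytotoxicity was assessed with CellTiter-Fluor in the same wells, read by fluorescence.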
# [8] = qHTS assay to identify small molecule antagonists of the thyroid receptor (TR) signaling pathway (AID 743065); also: series mostly up to about 70 µM; nearly all actives have a fitted effect of over 55% in size
# Outline: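 GH3.TRE-Luc rat pituitary cells (two TREs driving luciferase) were dosed with compound, then stimulated with 1 nM T3 (final) for 23.5 h at 37 C. ONE-Glo luminescence was the read-out, with CellTiter-Fluor fluorescence as the cytotoxicity counter-screen.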
# [9] = tested on: thyroid hormone receptor (rat, GH3 cells); test: qHTS assay to identify small molecule agonists of the thyroid receptor (TR) signaling pathway (AID 743066; calls by dose curve)
# [10] = qHTS assay to identify small molecule antagonists of the estrogen receptor alpha (ER-alpha) signaling pathway - cell viability counter screen (AID 743074; calls by dose curve;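 also: HEK293 cells carrying ER-alpha-UAS-bla reporter stimulated with 17beta-estradiol; nearly all actives have a fitted effect of over 45% in size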)
# [11] = target: Aromatase (Homo sapiens) (UniProt P11511); test: qHTS assay to identify aromatase inhibitors (AID 743083); also: nearly all actives have a fitted effect of over 55% in size; also: potency is read from the fitted curve at half-maximal effect; as to activity, negative = inhibition: series mostly up to about 70 µM
# Chain of Aromatase (Homo sapiens) (P11511 whole entry, looked up): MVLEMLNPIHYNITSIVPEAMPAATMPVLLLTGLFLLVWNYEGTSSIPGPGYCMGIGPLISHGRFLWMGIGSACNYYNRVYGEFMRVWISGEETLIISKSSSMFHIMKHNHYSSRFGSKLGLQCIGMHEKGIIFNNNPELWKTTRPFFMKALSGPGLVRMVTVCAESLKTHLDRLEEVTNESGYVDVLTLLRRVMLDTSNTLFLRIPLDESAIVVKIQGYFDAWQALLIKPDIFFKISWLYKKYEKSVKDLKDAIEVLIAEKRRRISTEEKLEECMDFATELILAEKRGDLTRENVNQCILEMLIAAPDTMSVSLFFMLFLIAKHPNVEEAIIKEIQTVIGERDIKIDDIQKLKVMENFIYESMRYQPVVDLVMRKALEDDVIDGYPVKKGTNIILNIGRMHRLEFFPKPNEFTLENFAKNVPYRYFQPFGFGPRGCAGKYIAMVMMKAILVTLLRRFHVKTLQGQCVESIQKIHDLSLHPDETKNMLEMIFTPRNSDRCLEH
# [12] = qHTS assay to identify small molecule antagonists of the estrogen receptor alpha (ER-alpha) signaling pathway using the BG1 cell line - cell viability counter screen (AID 743081);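 also: compound given together with 17beta-estradiol as the ER stimulus; series mostly up to about 70 µM; nearly all actives have a fitted effect of over 45% in size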
# [13] = target: Estrogen receptor (Homo sapiens) (UniProt P03372); test: qHTS assay to identify small molecule antagonists of the estrogen receptor alpha (ER-alpha) signaling pathway (AID 743069; active = well fitted curve in the direction sought with a large enough effect in the signal ratio in the repeat runs, not every such curve was filed as active; the % refers to the signal ratio)
# Chain of Estrogen receptor (Homo sapiens) (P03372 whole entry, looked up): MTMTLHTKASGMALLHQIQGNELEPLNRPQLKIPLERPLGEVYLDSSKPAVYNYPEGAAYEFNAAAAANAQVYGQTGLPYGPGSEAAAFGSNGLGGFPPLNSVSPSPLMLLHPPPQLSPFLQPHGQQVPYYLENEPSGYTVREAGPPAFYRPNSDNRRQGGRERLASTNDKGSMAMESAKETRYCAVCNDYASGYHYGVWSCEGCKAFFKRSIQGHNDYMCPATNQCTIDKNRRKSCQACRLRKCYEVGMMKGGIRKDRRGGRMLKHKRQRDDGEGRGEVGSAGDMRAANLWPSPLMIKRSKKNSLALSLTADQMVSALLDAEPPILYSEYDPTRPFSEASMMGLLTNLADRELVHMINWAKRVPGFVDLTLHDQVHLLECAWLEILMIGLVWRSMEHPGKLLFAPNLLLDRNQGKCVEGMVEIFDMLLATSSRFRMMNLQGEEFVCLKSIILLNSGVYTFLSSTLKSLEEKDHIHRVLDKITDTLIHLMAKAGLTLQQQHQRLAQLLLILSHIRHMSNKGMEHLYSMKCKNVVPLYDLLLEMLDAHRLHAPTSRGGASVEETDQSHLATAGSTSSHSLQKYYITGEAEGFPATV
# Outline: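 Reporter cells (ER-alpha-bla, HEK293 background) are conditioned overnight in stripped-serum medium (2% charcoal-stripped FBS). Compound and 17beta-estradiol exposure runs 18 hr at 37C, 5% CO2.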
# [14] = target: Estrogen receptor (Homo sapiens) (UniProt P03372); test: qHTS assay to identify small molecule agonists of the estrogen receptor alpha (ER-alpha) signaling pathway (AID 743075; calls by dose curve;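 also: HEK293 GripTite cells with ER-alpha and UAS-driven beta-lactamase reporter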)
# [15] = target: Estrogen receptor (Homo sapiens) (UniProt P03372); test: qHTS assay to identify small molecule agonists of the estrogen receptor alpha (ER-alpha) signaling pathway using the BG1 cell line (AID 743079); also: nearly all actives have a fitted effect of over 20% in size
# [16] = qHTS assay to identify small molecule antagonists of the estrogen receptor alpha (ER-alpha) signaling pathway using the BG1 cell line (AID 743080; calls by dose curve;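 also: BG1 cells stimulated with 17beta-estradiol alongside compound; series mostly up to about 70 µM; nearly all actives have a fitted effect of over 25% in size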)
# Outline: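 BG1-Luc-4E2 cells (endogenous full-length ER-alpha, 4xERE luciferase) hormone-starved 5 days in charcoal-stripped FBS, plated 4,000/well for 24 h, then compound plus 17beta-estradiol for 21.5 h at 37 C; ONE-Glo luminescence read.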
structure (smiles),measurement,setting,value
COC(=O)C1CC(=O)C(C(=O)OC)CC1=O (stereo not drawn),"viability change, negative = cytotoxic",[1],-6.7% [at 7.04 µM]
same,"activity change, negative = cytotoxicity",[2],-1.23% [at 8.52 µM]
same,"activity, negative = cytotoxicity",[3],6.72% [at 8.53 µM]
same,"activity change, negative = cytotoxicity",[4],-1.14% [at 8.55 µM]
same,"activity change, negative = cytotoxicity",[5],-11.9% [at 7.04 µM]
same,"viability change, negative = cytotoxic",[6],6.75% [at 8.47 µM]
same,"activity change, negative = cytotoxic",[7],29.4% [at 8.44 µM]
same,"activity, negative = inhibition",[8],-0.0159% [at 8.44 µM]
same,activation,[9],-0.929% [at 8.08 µM]
same,"activity, negative = cytotoxicity",[10],10.1% [at 6.72 µM]
same,"activity, negative = inhibition",[11],8.29% [at 8.47 µM]
CCCOC(OCCC)OCCC,outcome,[1],inactive
same,Potency,[2],inactive
same,Potency,[3],inactive
same,Potency,[4],inactive
same,Potency,[5],inactive
same,Potency,[6],inactive
same,Potency,[7],inactive
same,Potency,[8],inactive
same,outcome,[9],inactive
same,outcome,[10],inactive
same,outcome,[12],inactive
same,Potency,[11],inactive
CCOCCOCCOCC,outcome,[1],inactive
same,Potency,[2],inactive
same,Potency,[3],inactive
same,Potency,[4],inactive
same,Potency,[5],inactive
same,Potency,[6],inactive
same,Potency,[7],inactive
same,Potency,[8],inactive
same,outcome,[9],inactive
same,outcome,[10],inactive
same,outcome,[12],inactive
same,Potency,[11],inactive
O=S(=O)(O)c1ccc2cc(O)c(S(=O)(=O)O)cc2c1,outcome,[1],inactive
same,Potency,[2],inactive
same,Potency,[3],inactive
same,Potency,[4],inactive
same,Potency,[5],inactive
same,Potency,[6],inactive
same,Potency,[7],inactive
same,Potency,[8],inactive
same,outcome,[9],inactive
same,outcome,[13],inactive
same,outcome,[14],inactive
same,Potency,[15],inactive
same,Potency,[16],inactive
same,outcome,[12],inactive
same,Potency,[11],inactive
O=C(NCCN1CCOCC1)c1ccc(Cl)cc1,outcome,[1],inactive
same,Potency,[2],inactive
same,Potency,[3],inactive
same,Potency,[4],inactive
same,Potency,[5],inactive
same,Potency,[6],inactive
same,Potency,[7],inactive
same,Potency,[8],inactive
same,outcome,[9],inactive
same,outcome,[10],inactive
same,outcome,[12],inactive
same,Potency,[11],inactive
COCCOCCOCCOCCOCCO,outcome,[1],inactive
same,Potency,[2],inactive
same,Potency,[3],inactive
same,Potency,[4],inactive
same,Potency,[5],inactive
same,Potency,[6],inactive
same,Potency,[7],inactive
same,Potency,[8],inactive
same,outcome,[9],inactive
same,outcome,[10],inactive
same,outcome,[12],inactive
same,Potency,[11],inactive
CC(=O)Nc1ccc(S(=O)(=O)Cl)cc1,outcome,[1],inactive
same,Potency,[2],inactive
same,Potency,[3],inactive
same,Potency,[4],inactive
same,Potency,[5],inactive
same,Potency,[6],inactive
same,Potency,[7],inactive
same,Potency,[8],inactive
same,outcome,[9],inactive
same,outcome,[10],inactive
same,outcome,[12],inactive
same,Potency,[11],inactive
O=C(OCC1(COC(=O)c2cccnc2)CCCC(COC(=O)c2cccnc2)(COC(=O)c2cccnc2)C1O)c1cccnc1,outcome,[1],inactive
same,Potency,[2],inactive
same,Potency,[3],inactive
same,Potency,[4],inactive
same,Potency,[5],inactive
same,Potency,[6],inactive
same,Potency,[7],inactive
same,Potency,[8],inactive
same,outcome,[9],inactive
same,outcome,[10],inactive
same,outcome,[12],inactive
same,Potency,[11],inactive
COc1ccc(C2CNC(=O)C2)cc1OC1CCCC1 (stereo not drawn),outcome,[1],inactive
same,Potency,[2],inactive
same,Potency,[3],inactive
same,Potency,[4],inactive
same,Potency,[5],inactive
same,Potency,[6],inactive
same,Potency,[7],inactive
same,Potency,[8],inactive
same,outcome,[9],inactive
same,outcome,[10],inactive
same,outcome,[12],inactive
same,Potency,[11],inactive
CN=C(NC#N)Nc1ccc(C2=NNC(=O)CC2C)cc1 (stereo not drawn),outcome,[1],inactive
same,Potency,[2],inactive
same,Potency,[3],inactive
same,Potency,[4],inactive
same,Potency,[5],inactive
same,Potency,[6],inactive
same,Potency,[7],inactive
same,Potency,[8],inactive
same,outcome,[9],inactive
same,outcome,[10],inactive
same,outcome,[12],inactive
same,Potency,[11],inactive
NCCS,outcome,[1],inactive
same,Potency,[2],inactive
same,Potency,[3],inactive
same,Potency,[4],inactive
same,Potency,[5],inactive
same,Potency,[6],inactive
same,Potency,[7],inactive
same,Potency,[8],inactive
same,outcome,[9],inactive
same,outcome,[10],inactive
same,outcome,[12],inactive
same,Potency,[11],inactive
Cc1cc2cc3c(C)cc(=O)oc3c(C)c2o1,outcome,[1],inactive
same,Potency,[2],inactive
same,Potency,[3],inactive
same,Potency,[4],inactive
same,Potency,[5],inactive
same,Potency,[6],inactive
same,Potency,[7],inactive
same,Potency,[8],inactive
same,outcome,[9],inactive
same,outcome,[10],inactive
same,outcome,[14],inactive
same,Potency,[15],inactive
same,outcome,[12],inactive
same,Potency,[11],inactive
FC(F)(F)c1ccccc1-n1ccnc1,outcome,[1],inactive
same,Potency,[2],inactive
same,Potency,[3],inactive
same,Potency,[4],inactive
same,Potency,[5],inactive
same,Potency,[6],inactive
same,Potency,[7],inactive
same,Potency,[8],inactive
same,outcome,[9],inactive
same,outcome,[10],inactive
same,outcome,[12],inactive
same,Potency,[11],6.68 µM (active)
c1ccc2c(c1)ccc1c3ccccc3ccc21,outcome,[1],inactive
same,Potency,[2],inactive
same,Potency,[3],inactive
same,Potency,[4],inactive
same,Potency,[5],inactive
same,Potency,[6],inactive
same,Potency,[7],inactive
same,Potency,[8],inactive
same,outcome,[9],inactive
same,outcome,[10],inactive
same,outcome,[12],inactive
same,Potency,[11],inactive
C[Si](C)=O,"viability change, negative = cytotoxic",[1],-9.5% [at 7.04 µM]
same,"activity change, negative = cytotoxicity",[2],12.9% [at 8.52 µM]
same,"activity, negative = cytotoxicity",[3],-9.66% [at 8.53 µM]
same,"activity change, negative = cytotoxicity",[4],1.94% [at 8.55 µM]
same,"activity change, negative = cytotoxicity",[5],2.74% [at 7.04 µM]
same,"viability change, negative = cytotoxic",[6],-9.84% [at 8.47 µM]
same,"activity change, negative = cytotoxic",[7],-4.47% [at 8.44 µM]
same,"activity, negative = inhibition",[8],0.0327% [at 8.44 µM]
same,activation,[9],0.231% [at 8.08 µM]
same,"activity, negative = cytotoxicity",[10],5.35% [at 6.72 µM]
same,"activity change, negative = cytotoxicity",[12],-7.83% [at 8.47 µM]
same,"activity, negative = inhibition",[11],11% [at 8.47 µM]
C[Si](C)(C)C,outcome,[1],inactive
same,Potency,[2],inactive
same,Potency,[3],inactive
same,Potency,[4],inactive
same,Potency,[5],inactive
same,Potency,[6],inactive
same,Potency,[7],inactive
same,Potency,[8],inactive
same,outcome,[9],inactive
same,outcome,[10],inactive
same,outcome,[12],inactive
same,Potency,[11],inactive
CCc1ccc(C=O)cc1,outcome,[1],inactive
same,Potency,[2],inactive
same,Potency,[3],inactive
same,Potency,[4],inactive
same,Potency,[5],inactive
same,Potency,[6],inactive
same,Potency,[7],inactive
same,Potency,[8],inactive
same,outcome,[9],inactive
same,outcome,[10],inactive
same,outcome,[12],inactive
same,Potency,[11],inactive
